# PubChem BioAssay
# Activity calls are given as the source filed them.
# Key:
# [1] = system: PRMT1 (protein arginine N-methyltransferase 1); assay: small molecules binding arginine methyltransferase PRMT1 – biochemical, small-molecule microarray, 635 nm fluorescence, primary screen (AID 1088); settings: higher = more signal;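 note: binding of Prmt1 protein to compounds spotted on small-molecule microarray slides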
# [2] = growth effects on S. cerevisiae YJM789 – YJM789 clinical isolate, OD600, 24 h, basal, primary screen (AID 1089); settings: higher = more signal, called active from +8 up or from −8 down;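 note: growth of clinical yeast isolate S. cerevisiae YJM 789 seeded 1000 cells per well; test concentration not given here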
# [3] = S. pombe growth modifiers, basal conditions – strain 972, OD600, 24 h, no modulator, primary screen (AID 1090);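 note: basal condition with compound alone and no growth modifier present; test concentration not given here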; settings: S. pombe 972 growth, higher = more signal, called active from +8 up or from −8 down
# [4] = budding yeast growth modifiers under rapamycin – strain BY4716, OD600, 96 h, primary screen (AID 1091); note: test concentration not given here; settings: S. cerevisiae BY4716 + rapamycin, higher = more signal, called active from +8 up or from −8 down
# [5] = molecular target: Torsin-1A-interacting protein 2 (Homo sapiens) (UniProt Q8NFQ8); assay: small molecules binding lysate-expressed LULL1 – cell lysate, human LULL1 lysate, 635/667 nm fluorescence, primary screen (AID 1092); settings: small-molecule microarray, hLULL1 lysate binding, 635 nm fluorescence; higher = more signal;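 note: probe is lysate of COS7 cells overexpressing human LULL1; score merges per-feature 667 nm fluorescence with signal-to-noise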
# [6] = optical density change of DRC41 E. coli – strain DRC41, OD650, 24 h, E. coli filamentation project, primary screen (AID 1093);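 note: MC1000 strain lacking acrAB efflux and sulA so SOS filamentation is blocked; test concentration not given here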; settings: E. coli DRC41 growth, higher = more signal, called active from +8 up or from −8 down
# [7] = probe aLefty2 binding to arrayed compounds – biochemical, biotinylated probe, 635/667 nm fluorescence, primary screen (AID 1094); settings: small-molecule microarray, higher = more signal;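 note: score merges spot fluorescence near 667 nm with spot signal-to-noise ratio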
# [8] = system: Noggin (protein binding on small-molecule microarray); assay: small molecules binding Noggin protein – biochemical, 635/667 nm fluorescence, primary screen (AID 1095); settings: 635 nm fluorescence, higher = more signal;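 note: score merges 667 nm feature fluorescence with signal to noise over triplicate slides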
# [9] = molecular target: Neurogenic locus notch homolog protein 3 (Homo sapiens) (UniProt Q9UM47); assay: small molecules binding NOTCH3 protein – biochemical, 635/667 nm fluorescence, primary screen (AID 1096); settings: small-molecule microarray, 635 nm fluorescence, higher = more signal
# [10] = probe aEGFR binding to arrayed compounds – biochemical, biotinylated probe, 635/667 nm fluorescence, primary screen (AID 1097); settings: small-molecule microarray, higher = more signal;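 note: probe is a biotinylated anti-EGFR antibody binding compounds printed on slides; score combines fluorescence near 667 nm and signal to noise of each spot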
# Chain of Torsin-1A-interacting protein 2 (Homo sapiens) (Q8NFQ8 whole entry, looked up): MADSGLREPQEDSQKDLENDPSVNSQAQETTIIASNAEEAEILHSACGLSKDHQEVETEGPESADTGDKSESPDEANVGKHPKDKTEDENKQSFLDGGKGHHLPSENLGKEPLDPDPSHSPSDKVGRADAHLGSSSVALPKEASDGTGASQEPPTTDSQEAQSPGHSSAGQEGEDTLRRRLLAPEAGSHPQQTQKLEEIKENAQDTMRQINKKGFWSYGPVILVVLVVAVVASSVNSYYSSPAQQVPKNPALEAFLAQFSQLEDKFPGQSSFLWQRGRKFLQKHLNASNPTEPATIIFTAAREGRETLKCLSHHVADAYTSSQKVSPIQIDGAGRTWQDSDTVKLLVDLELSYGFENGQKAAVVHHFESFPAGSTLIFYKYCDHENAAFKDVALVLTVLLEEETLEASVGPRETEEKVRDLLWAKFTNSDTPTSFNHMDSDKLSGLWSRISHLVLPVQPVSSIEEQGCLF
# Chain of Neurogenic locus notch homolog protein 3 (Homo sapiens) (Q9UM47 whole entry, looked up): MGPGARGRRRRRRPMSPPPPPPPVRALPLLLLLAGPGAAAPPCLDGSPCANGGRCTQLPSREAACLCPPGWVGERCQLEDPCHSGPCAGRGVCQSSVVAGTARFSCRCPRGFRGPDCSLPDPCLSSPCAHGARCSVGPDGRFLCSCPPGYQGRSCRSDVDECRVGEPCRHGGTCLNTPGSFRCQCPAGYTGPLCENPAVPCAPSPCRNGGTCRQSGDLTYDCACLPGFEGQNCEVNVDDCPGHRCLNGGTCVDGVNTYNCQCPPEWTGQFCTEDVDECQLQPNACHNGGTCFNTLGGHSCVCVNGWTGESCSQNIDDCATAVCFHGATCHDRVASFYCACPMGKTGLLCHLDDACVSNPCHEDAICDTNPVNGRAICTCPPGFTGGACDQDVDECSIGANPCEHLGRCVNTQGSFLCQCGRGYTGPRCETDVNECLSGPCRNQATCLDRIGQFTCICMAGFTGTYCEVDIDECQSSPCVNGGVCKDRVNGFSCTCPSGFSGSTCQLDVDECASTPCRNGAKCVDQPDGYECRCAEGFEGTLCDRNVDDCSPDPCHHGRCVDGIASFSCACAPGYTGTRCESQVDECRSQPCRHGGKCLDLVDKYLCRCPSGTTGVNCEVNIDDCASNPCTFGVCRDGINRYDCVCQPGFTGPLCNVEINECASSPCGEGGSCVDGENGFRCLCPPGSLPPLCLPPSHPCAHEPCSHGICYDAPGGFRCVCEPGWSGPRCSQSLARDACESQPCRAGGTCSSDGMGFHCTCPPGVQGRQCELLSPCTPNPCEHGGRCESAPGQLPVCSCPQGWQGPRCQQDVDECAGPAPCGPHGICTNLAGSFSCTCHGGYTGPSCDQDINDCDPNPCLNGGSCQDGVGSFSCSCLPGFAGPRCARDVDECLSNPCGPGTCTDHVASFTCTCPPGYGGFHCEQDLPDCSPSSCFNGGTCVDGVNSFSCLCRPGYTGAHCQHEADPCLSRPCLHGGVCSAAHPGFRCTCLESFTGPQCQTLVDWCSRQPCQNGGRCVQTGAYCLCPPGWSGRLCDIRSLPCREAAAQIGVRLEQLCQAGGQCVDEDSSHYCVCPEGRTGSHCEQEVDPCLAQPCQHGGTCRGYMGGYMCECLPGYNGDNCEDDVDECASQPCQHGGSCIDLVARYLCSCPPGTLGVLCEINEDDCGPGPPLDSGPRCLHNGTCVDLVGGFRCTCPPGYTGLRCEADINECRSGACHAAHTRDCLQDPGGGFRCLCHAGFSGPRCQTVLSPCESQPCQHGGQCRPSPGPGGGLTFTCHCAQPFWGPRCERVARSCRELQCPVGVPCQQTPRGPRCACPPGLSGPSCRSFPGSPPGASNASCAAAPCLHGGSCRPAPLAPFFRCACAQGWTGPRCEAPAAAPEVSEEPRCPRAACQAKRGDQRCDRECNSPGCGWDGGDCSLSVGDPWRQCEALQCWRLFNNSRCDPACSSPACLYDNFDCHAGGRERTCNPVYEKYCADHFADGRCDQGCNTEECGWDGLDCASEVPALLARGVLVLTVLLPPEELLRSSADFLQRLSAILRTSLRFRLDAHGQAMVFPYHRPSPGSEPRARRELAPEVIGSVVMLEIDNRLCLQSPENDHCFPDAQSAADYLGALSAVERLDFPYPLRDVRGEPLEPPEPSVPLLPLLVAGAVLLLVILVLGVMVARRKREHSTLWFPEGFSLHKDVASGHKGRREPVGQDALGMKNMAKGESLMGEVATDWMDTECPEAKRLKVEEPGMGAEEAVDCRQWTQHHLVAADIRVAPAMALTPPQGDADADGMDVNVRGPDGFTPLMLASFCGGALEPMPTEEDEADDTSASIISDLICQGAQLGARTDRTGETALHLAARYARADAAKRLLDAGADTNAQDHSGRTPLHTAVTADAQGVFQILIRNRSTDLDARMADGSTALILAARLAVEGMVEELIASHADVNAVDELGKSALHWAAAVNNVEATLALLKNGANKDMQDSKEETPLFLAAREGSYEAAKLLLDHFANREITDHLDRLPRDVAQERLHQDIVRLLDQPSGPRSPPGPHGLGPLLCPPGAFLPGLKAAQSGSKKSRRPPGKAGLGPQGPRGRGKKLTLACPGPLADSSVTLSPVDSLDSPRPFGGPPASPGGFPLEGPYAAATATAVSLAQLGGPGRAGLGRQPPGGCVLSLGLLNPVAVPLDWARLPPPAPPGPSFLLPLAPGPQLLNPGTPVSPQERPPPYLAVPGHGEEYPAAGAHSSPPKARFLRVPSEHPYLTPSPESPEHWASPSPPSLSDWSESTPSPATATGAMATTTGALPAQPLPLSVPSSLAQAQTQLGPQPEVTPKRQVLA
Structure (SMILES),composite z-score [1],z-score [2],z-score [3],z-score [4],composite z-score [5],z-score [6],composite z-score [7],composite z-score [8],composite z-score [9],composite z-score [10]
[N-]=[N+]=NCc1ccccc1C[C@@]1(C(=O)NCC(O)CO)N=C(c2ccc(OCCCO)cc2)O[C@@H]1c1ccccc1 (stereo not given in full),0.303,-0.213 (inactive),-0.272 (inactive),-0.37 (inactive),3.21,0.627 (inactive),0.202,-0.962,-1.12,0.0061
CCOC(=O)C1=CC[C@H]2C(=O)N(c3ccccc3)C(=O)[C@@H]12,1.48,0.296 (inactive),-0.0087 (inactive),-0.487 (inactive),3.4,-0.981 (inactive),0.157,0.436,1.07,0.08
CC(C)NC(=O)[C@@H]1c2ccccc2C(=O)N(C(C)C)[C@H]1c1ccc(CO)cc1,1.44,0.549 (inactive),0.458 (inactive),0.386 (inactive),2.99,1.36 (inactive),-0.0478,-1.94,-0.715,-0.44
O=C1O[C@@H](c2ccccc2)[C@@H](c2ccccc2)N2[C@@H](c3ccc(OCCO)cc3)[C@]3(C(=O)Nc4ccc(C#CCCO)cc43)[C@@H](C(=O)NC[C@H](O)c3ccccc3)[C@H]12,1.54,2.55 (inactive),1.19 (inactive),4.63 (inactive),2.71,0.695 (inactive),0.409,1.25,0.667,0.258
CC(C)Cc1ccc(CN2CC[C@@H](N)C2)cc1,-1.05,-1.18 (inactive),-21.4 (active),-4.81 (inactive),-1.26,-4.43 (inactive),-0.119,-0.707,-0.462,-0.336
C=CCN1C(=O)[C@]2(Cc3ccccc3)N=C(c3ccc(OCCCO)cc3)O[C@@H]2c2ccccc21,1.53,0.331 (inactive),-0.694 (inactive),1.46 (inactive),3.13,0.482 (inactive),0.295,1.2,1.15,0.133
OB1C=CCC(CCc2ccccc2)O1 (stereo not given),-1.12,-1.95 (inactive),-2.06 (inactive),-0.762 (inactive),-1.05,1.96 (inactive),-0.192,-0.0988,-1.12,-0.211
CS(=O)(=O)CCOC(=O)C1=CC(CCCO)=CC(C2CC2)N(Cc2cc3c(cc2Br)OCO3)C=C1C(=O)OCCS(C)(=O)=O (stereo not given),1.37,-0.955 (inactive),-1.87 (inactive),-1.32 (inactive),1.84,0.102 (inactive),0.0723,0.39,0.533,0.0423
O=C(CS)NCCCCCNC(=O)[C@H]1C[C@H]2C(=O)NCC(=O)N2[C@H]1c1ccc(O)cc1,-0.313,-2.76 (inactive),1.02 (inactive),-1.11 (inactive),-1.29,0.77 (inactive),-0.179,-0.177,-0.905,-0.132
O=C(NCc1ccccc1)[C@@H]1c2ccccc2C(=O)N(C2Cc3ccccc3C2)[C@H]1c1ccc(CO)cc1,1.56,0.106 (inactive),0.287 (inactive),0.644 (inactive),2.03,-0.874 (inactive),0.126,0.149,1.03,0.194
CCOC(=O)C1=CC[C@@H](c2ccccc2)N(S(=O)(=O)c2ccc(C)cc2)[C@H]1c1ccc(CC)cc1,1.27,0.891 (inactive),1.94 (inactive),2.17 (inactive),2.02,-0.315 (inactive),0.05,-0.503,0.716,0.279
COCCOC(=O)N1C(=O)[C@@]2(c3cc(C#CC4=CCCCC4)ccc31)[C@H](c1ccc(OCCO)cc1)N1[C@H](c3ccccc3)[C@H](c3ccccc3)OC(=O)[C@H]1[C@@H]2C(=O)N1CCc2cc(OC)c(OC)cc2C1,1.55,2.47 (inactive),0.535 (inactive),4.01 (inactive),1.94,1.96 (inactive),0.034,0.921,1.06,0.119
CC(C)C(=C=CC[C@H](O)c1ccc(CO)o1)CCO,1.52,-0.0662 (inactive),-0.697 (inactive),-0.536 (inactive),1.51,-0.253 (inactive),-0.28,0.679,0.787,-0.14
CC(C)(C)OC(=O)CC[C@]1(C(N)=O)N=C(c2ccc(OCCCO)cc2)O[C@H]1c1ccccc1,0.735,0.519 (inactive),0.256 (inactive),0.793 (inactive),3.74,0.152 (inactive),0.423,0.115,0.89,0.372
COC(=O)C(CC#Cc1ccc2c(c1)[C@]1(C(=O)N2)[C@H](c2ccccc2OCCO)N2[C@H](c3ccccc3)[C@H](c3ccccc3)OC(=O)[C@H]2[C@@H]1C(N)=O)C(=O)OC,1.27,1.31 (inactive),-0.117 (inactive),3.7 (inactive),2.93,1.13 (inactive),1.11,0.0814,0.895,0.656
COCCOC(=O)N1C(=O)[C@@]2(c3cc(C#CCCO)ccc31)[C@H](c1ccc(OCCO)cc1)N1[C@H](c3ccccc3)[C@H](c3ccccc3)OC(=O)[C@H]1[C@@H]2C(N)=O,1.54,2.66 (inactive),0.245 (inactive),6.06 (inactive),2.78,0.719 (inactive),-0.0383,0.626,1.08,-0.0436
CN(C)CCCCNC(=O)[C@@H]1C[C@@H]2C(=O)N[C@@H](CCCCN)C(=O)N2[C@@H]1c1ccc(O)cc1,1.3,0.184 (inactive),1.17 (inactive),3.58 (inactive),1.12,0.813 (inactive),0.0864,0.855,0.159,0.0552
COCCOC(=O)N1C(=O)[C@@]2(c3cc(C#CCCO)ccc31)[C@H](c1ccc(O)cc1)N1[C@H](c3ccccc3)[C@H](c3ccccc3)OC(=O)[C@H]1[C@@H]2C(=O)N1CCN(c2ncccn2)CC1,1.53,0.356 (inactive),0.686 (inactive),1.6 (inactive),3.17,0.531 (inactive),0.837,1.58,1.01,-0.283
COc1ccc(CCNC(=O)[C@@]2(c3ccc([N+](=O)[O-])cc3)CC(=O)N(CC34CC5CC(CC(C5)C3)C4)[C@@H]2c2ccc(CO)cc2I)cc1,1.54,0.484 (inactive),0.369 (inactive),6.17 (inactive),2.83,0.376 (inactive),-0.387,1.52,1.1,-0.151
CCOC(=O)C1=CC[C@@H](c2ccc(C(F)(F)F)cc2)N(S(=O)(=O)c2ccc(C)cc2)[C@H]1c1ccccc1,1.49,-0.641 (inactive),-0.482 (inactive),0.363 (inactive),2.92,-0.617 (inactive),0.285,0.496,1.05,0.208
[N-]=[N+]=NCc1ccccc1[C@@H]1OC(c2ccc(OCCCO)cc2)=N[C@]1(CCS(=O)(=O)c1ccccc1)C(N)=O,1.56,1.16 (inactive),-1.17 (inactive),-0.325 (inactive),3.51,0.901 (inactive),0.308,0.888,1.08,0.388
Cc1ccc(S[C@]2(C(=O)O)CC(=O)N(C(C)C)[C@@H]2c2ccc(CO)cc2)cc1,1.21,-1.54 (inactive),-0.916 (inactive),-0.963 (inactive),-0.634,1.66 (inactive),-0.0719,0.306,-0.229,-0.134
O[C@@H](Cc1ccccc1)[C@@H](/C=C/C1CC1)NCc1cccc(Cl)c1,-0.534,-2.26 (inactive),-19 (active),-2.31 (inactive),-0.44,-0.59 (inactive),0.0558,-1.08,-0.419,-0.296
COc1ccc([Si](C)(C)[C@H]2[C@H](CCn3cc([C@H](O)c4ccccc4)nn3)O[C@@]3(C(=O)N(C)c4ccccc43)[C@@H]2C)cc1,-0.133,-2.61 (inactive),0.644 (inactive),-0.254 (inactive),0.446,0.271 (inactive),-0.0317,0.176,0.133,-0.171
CCOc1cc(C(O)C2C=CC3C(=O)N(c4ccccc4)C(=O)C3N2Nc2ccc(C(C)C)cc2)ccc1O (stereo not given),1.55,0.471 (inactive),-1.28 (inactive),0.597 (inactive),3.42,-1.14 (inactive),0.0261,0.107,1.1,-0.0581
O=C(O)[C@H](Cc1ccccc1)n1cc(-c2ccccc2)nn1,0.112,0.306 (inactive),0.865 (inactive),0.173 (inactive),1.03,-0.741 (inactive),-0.0592,0.197,0.185,0.119
COc1ccc([C@H]2OC[C@@H]3CCC(=O)N32)cc1,-0.136,-0.481 (inactive),-0.809 (inactive),0.981 (inactive),0.399,-0.013 (inactive),-0.0699,0.397,1.01,0.0826
O=C1OCC=C[C@H]2OC34C=CCN(Cn5nnc6ccccc65)C(=O)[C@H]3N(CCCCCO)C(=O)[C@@H]4[C@@H]12 (stereo not given in full),-0.0541,-0.314 (inactive),0.421 (inactive),-0.582 (inactive),2.81,1.65 (inactive),0.484,-0.525,-0.475,-0.108
N#Cc1ccc(C(O)C2C=CC3C(=O)N(c4ccccc4)C(=O)C3N2Nc2ccccc2F)cc1 (stereo not given),0.713,-0.413 (inactive),0.135 (inactive),-0.851 (inactive),2.93,0.246 (inactive),-0.113,0.339,0.972,0.0262
CCOC(=O)C[C@H]1[C@H](OC(=O)c2ccc(C(=O)c3ccccc3)cc2)[C@@H](NC(=O)Cc2ccc(OC)cc2)c2cc(OCCCO)ccc2N1C(=O)c1ccc2ccccc2n1,0.794,0.328 (inactive),-0.22 (inactive),0.605 (inactive),1.6,0.213 (inactive),0.0768,0.666,1.16,0.0182
